What all share (assay): HT-SELEX; 20 mM HEPES pH 7, 140 mM KCl, 5 mM NaCl, 1 mM K2HPO4, 2 mM MgSO4, 100 uM EGTA, ZnSO4, 0.1% Tween20; room temperature, 1 h; high values mean tight binding
Common to all, as to details: protein: ivt; tags: eGFP (N-terminal); dsDNA, one strand shown

One assay concerns the target ZNF721 full-length (Homo sapiens, UniProt Q8TF20-2 1-923). The procedure, abridged:
(§1)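 Full-length or DNA-binding-domain forms of a tagged transcription factor were produced in HEK293 lysate or cell-free extract and immobilised on beads. Incubation with a randomized 40-base DNA library ran for 1 h at room temperature in HEPES/KCl low-stringency buffer with Tween20, after which bound DNA was washed, heat-eluted, PCR-amplified over successive cycles and Illumina-sequenced. Binding strength is given as the relative k-mer count in selected reads, higher for tighter binding.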

In the next assay the target is ZNF721 DBD1 (Homo sapiens, UniProt Q8TF20-2 29-461). The procedure, abridged:
as §1

The target in a further assay is ZNF721 DBD2 (Homo sapiens, UniProt Q8TF20-2 395-923). In a few lines: as §1
Sequence of ZNF721 DBD2 (Q8TF20 383-911): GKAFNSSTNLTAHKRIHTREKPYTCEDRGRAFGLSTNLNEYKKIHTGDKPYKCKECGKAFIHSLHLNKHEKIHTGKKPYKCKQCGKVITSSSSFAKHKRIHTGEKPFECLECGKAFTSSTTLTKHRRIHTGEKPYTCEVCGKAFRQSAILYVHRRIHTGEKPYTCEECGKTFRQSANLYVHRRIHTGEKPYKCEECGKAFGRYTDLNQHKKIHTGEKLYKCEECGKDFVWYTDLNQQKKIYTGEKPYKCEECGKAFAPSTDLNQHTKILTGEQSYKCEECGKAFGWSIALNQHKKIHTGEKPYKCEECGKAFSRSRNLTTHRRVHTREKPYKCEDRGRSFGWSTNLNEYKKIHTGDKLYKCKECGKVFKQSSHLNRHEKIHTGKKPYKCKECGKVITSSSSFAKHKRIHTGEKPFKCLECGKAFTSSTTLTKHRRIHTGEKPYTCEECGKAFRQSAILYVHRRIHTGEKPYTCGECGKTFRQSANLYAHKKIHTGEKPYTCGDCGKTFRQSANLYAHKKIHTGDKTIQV

Sequence of ZNF721 DBD1 (Q8TF20 17-449): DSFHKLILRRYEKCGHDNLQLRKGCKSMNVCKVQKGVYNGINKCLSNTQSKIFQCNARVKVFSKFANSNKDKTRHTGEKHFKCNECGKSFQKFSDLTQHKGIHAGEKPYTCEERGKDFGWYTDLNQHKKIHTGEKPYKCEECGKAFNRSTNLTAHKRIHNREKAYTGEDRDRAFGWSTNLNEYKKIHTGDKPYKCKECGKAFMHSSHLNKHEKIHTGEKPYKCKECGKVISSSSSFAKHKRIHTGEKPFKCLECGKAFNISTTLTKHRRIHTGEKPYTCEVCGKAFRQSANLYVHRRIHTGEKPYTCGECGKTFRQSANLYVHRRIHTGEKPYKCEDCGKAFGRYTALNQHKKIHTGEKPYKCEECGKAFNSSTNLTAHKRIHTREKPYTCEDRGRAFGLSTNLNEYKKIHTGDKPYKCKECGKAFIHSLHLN
Sequence of ZNF721 full-length (Q8TF20 other isoform, or with tags, fused parts or gaps): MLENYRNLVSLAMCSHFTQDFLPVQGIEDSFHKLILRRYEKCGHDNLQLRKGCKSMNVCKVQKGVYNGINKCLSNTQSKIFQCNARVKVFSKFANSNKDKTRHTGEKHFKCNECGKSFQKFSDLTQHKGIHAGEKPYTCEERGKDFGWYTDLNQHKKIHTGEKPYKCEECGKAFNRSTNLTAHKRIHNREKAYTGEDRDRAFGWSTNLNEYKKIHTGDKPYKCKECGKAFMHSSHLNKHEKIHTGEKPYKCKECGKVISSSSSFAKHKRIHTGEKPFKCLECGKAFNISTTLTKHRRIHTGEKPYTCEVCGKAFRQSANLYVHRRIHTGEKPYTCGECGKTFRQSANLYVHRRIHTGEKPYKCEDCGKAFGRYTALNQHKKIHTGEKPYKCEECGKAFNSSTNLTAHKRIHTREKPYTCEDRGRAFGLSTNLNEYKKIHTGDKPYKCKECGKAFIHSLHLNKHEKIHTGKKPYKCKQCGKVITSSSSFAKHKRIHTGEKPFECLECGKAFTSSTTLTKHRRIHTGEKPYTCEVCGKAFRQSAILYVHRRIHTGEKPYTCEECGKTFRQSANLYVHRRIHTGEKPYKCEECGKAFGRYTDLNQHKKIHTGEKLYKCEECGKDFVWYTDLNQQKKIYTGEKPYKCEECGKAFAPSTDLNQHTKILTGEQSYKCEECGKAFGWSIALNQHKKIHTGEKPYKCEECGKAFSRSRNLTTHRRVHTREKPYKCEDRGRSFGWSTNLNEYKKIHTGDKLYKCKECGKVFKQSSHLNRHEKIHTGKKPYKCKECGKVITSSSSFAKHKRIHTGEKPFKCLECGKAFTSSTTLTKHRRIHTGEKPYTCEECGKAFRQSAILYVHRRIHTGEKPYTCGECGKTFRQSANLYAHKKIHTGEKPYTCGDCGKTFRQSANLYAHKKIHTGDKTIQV

Turning to CCACCCGCCA, the figures for the binding signal with ZNF721 full-length, with ZNF721 DBD1 and in the assay with ZNF721 DBD2 were 0.108 relative 10-mer count, 0.00445 relative 10-mer count and 0.00491 relative 10-mer count, respectively.
CCCCCGCCAC: the binding signal was 0.176 relative 10-mer count in the assay with ZNF721 full-length, 0.00679 relative 10-mer count with ZNF721 DBD1 and 0.0036 relative 10-mer count with ZNF721 DBD2.
In the same order, the values of CGGAAAAAAG are 0.109 relative 10-mer count, 0.023 relative 10-mer count and 0.0288 relative 10-mer count.
The corresponding values for ACCTCCCACC are 0.113 relative 10-mer count, 0.00578 relative 10-mer count and 0.00348 relative 10-mer count.
For the sequence ACCCCCCAAC, the binding signal with ZNF721 full-length was found to be 0.103 relative 10-mer count; with ZNF721 DBD1, 0.00321 relative 10-mer count; in the assay with ZNF721 DBD2, 0.00407 relative 10-mer count.
In the same order, the values of CCCCCAACCA are 0.118 relative 10-mer count, 0.00477 relative 10-mer count and 0.00503 relative 10-mer count.
The corresponding values for CCGCCGCCCC are 0.169 relative 10-mer count, 0.00546 relative 10-mer count and 0.00168 relative 10-mer count.
In the same order, the values of AGCAGCATAC are 0.146 relative 10-mer count, 0.00179 relative 10-mer count and 0.164 relative 10-mer count.
Regarding GCTTCATACA, the binding signal amounted to 0.231 relative 10-mer count with ZNF721 full-length, 0.318 relative 10-mer count with ZNF721 DBD1 and 0.0018 relative 10-mer count with ZNF721 DBD2.
On to CACCGCCCCA, for which the binding signal was 0.107 relative 10-mer count with ZNF721 full-length, 0.00404 relative 10-mer count with ZNF721 DBD1 and 0.0024 relative 10-mer count in the assay with ZNF721 DBD2.
ACCCCACACC: the binding signal turned out to be 0.14 relative 10-mer count with ZNF721 full-length, 0.00436 relative 10-mer count in the assay with ZNF721 DBD1 and 0.00276 relative 10-mer count with ZNF721 DBD2.
The corresponding values for ACCAAAAAAA are 0.128 relative 10-mer count, 0.00904 relative 10-mer count and 0.0723 relative 10-mer count.
In the same order, the values of GAAGCGTACC are 0.104 relative 10-mer count, 0.0792 relative 10-mer count and 0.0018 relative 10-mer count.
In the case of ATCCCACCCC, the binding signal with ZNF721 full-length came out at 0.123 relative 10-mer count; with ZNF721 DBD1, 0.00573 relative 10-mer count; with ZNF721 DBD2, 0.00168 relative 10-mer count.
For the sequence CGTCCCCCCC, the figures for the binding signal with ZNF721 full-length, in the assay with ZNF721 DBD1 and with ZNF721 DBD2 were 0.126 relative 10-mer count, 0.00619 relative 10-mer count and 0.00108 relative 10-mer count, respectively.
As for CCAACCCCAC, the binding signal in the assay with ZNF721 full-length was 0.128 relative 10-mer count; with ZNF721 DBD1 it was 0.00482 relative 10-mer count; with ZNF721 DBD2, 0.00288 relative 10-mer count.
The corresponding values for CGCCACCCAC are 0.123 relative 10-mer count, 0.0056 relative 10-mer count and 0.00372 relative 10-mer count.
The corresponding values for GGTGGGGGGA are 0.186 relative 10-mer count, 0.00904 relative 10-mer count and 0.00407 relative 10-mer count.
In the same order, the values of CCATCCACCC are 0.109 relative 10-mer count, 0.00578 relative 10-mer count and 0.00467 relative 10-mer count.
For the sequence CCCACCAACC, the figures for the binding signal with ZNF721 full-length, in the assay with ZNF721 DBD1 and with ZNF721 DBD2 were 0.171 relative 10-mer count, 0.00794 relative 10-mer count and 0.00563 relative 10-mer count, respectively.
In the same order, the values of CCGCCACCCA are 0.107 relative 10-mer count, 0.00523 relative 10-mer count and 0.00276 relative 10-mer count.
As for CCCACCCCGA, the binding signal with ZNF721 full-length was determined as 0.132 relative 10-mer count; in the assay with ZNF721 DBD1, 0.00404 relative 10-mer count; in the assay with ZNF721 DBD2 it was 0.00192 relative 10-mer count.
As to GCACCCACCC, the binding signal with ZNF721 full-length stood at 0.107 relative 10-mer count; with ZNF721 DBD1, 0.00523 relative 10-mer count; with ZNF721 DBD2, 0.00479 relative 10-mer count.
Take CCCCCACACC: the binding signal with ZNF721 full-length amounted to 0.231 relative 10-mer count; in the assay with ZNF721 DBD1 it was 0.00821 relative 10-mer count; in the assay with ZNF721 DBD2 it was 0.00779 relative 10-mer count.
Turning to GGGTGGGGGA, the binding signal worked out at 0.208 relative 10-mer count in the assay with ZNF721 full-length, 0.00885 relative 10-mer count with ZNF721 DBD1 and 0.00443 relative 10-mer count in the assay with ZNF721 DBD2.
The corresponding values for CCCAACCCCA are 0.132 relative 10-mer count, 0.00459 relative 10-mer count and 0.00372 relative 10-mer count.
In the same order, the values of GCCACCACCC are 0.106 relative 10-mer count, 0.00413 relative 10-mer count and 0.00204 relative 10-mer count.
Consider CCGCCCCTCC, for which the binding signal in the assay with ZNF721 full-length amounted to 0.151 relative 10-mer count; with ZNF721 DBD1, 0.00624 relative 10-mer count; with ZNF721 DBD2, 0.00312 relative 10-mer count.
AGAAAAAAAG: the binding signal worked out at 0.118 relative 10-mer count with ZNF721 full-length, 0.0217 relative 10-mer count with ZNF721 DBD1 and 0.035 relative 10-mer count in the assay with ZNF721 DBD2.
The corresponding values for AGGAAAAAAG are 0.114 relative 10-mer count, 0.0333 relative 10-mer count and 0.0182 relative 10-mer count.
In the same order, the values of CCCCCCGCCG are 0.104 relative 10-mer count, 0.00303 relative 10-mer count and 0.0024 relative 10-mer count.
Regarding GGCGGGGGGA, the binding signal in the assay with ZNF721 full-length stood at 0.126 relative 10-mer count; with ZNF721 DBD1, 0.00619 relative 10-mer count; with ZNF721 DBD2, 0.0024 relative 10-mer count.
The corresponding values for GCCCCCCCAC are 0.112 relative 10-mer count, 0.0055 relative 10-mer count and 0.00803 relative 10-mer count.
Take CCCCGCCCAC: the binding signal with ZNF721 full-length came to 0.202 relative 10-mer count; in the assay with ZNF721 DBD1, 0.00771 relative 10-mer count; in the assay with ZNF721 DBD2, 0.00407 relative 10-mer count.
The corresponding values for CCCCCCCAAC are 0.155 relative 10-mer count, 0.0044 relative 10-mer count and 0.00791 relative 10-mer count.
In the same order, the values of CCCCACCCCC are 0.447 relative 10-mer count, 0.0179 relative 10-mer count and 0.00419 relative 10-mer count.
In the same order, the values of CCCCAACCCC are 0.283 relative 10-mer count, 0.0104 relative 10-mer count and 0.00288 relative 10-mer count.

(Values after PMC13541613, “GHT-SELEX demonstrates unexpectedly high intrinsic sequence specificity and complex DNA binding of many human transcription factors”.)
